NPSR antagonist – qHTS Assay for Antagonists of the Neuropeptide S Receptor: cAMP Signal Transduction | CHO-NPSR cells, cAMP TR-FRET, antagonist mode | Potency, µM (highest dose often 38.3 µM), actives largely listed as inhibitors | 220,000 tested, 1% active; note: nearly all actives have a fitted effect of over 50% in size
GoLoco inh red – qHTS Assay for Inhibitors of RGS12 GoLoco Motif Activity (Red Fluorophore) | AID 880, 2007 | Potency, µM (doses to about 61.6 µM), most hits filed as inhibitors | 230,000 tested, 0.44% active | Gai1:RGS12 GoLoco peptide FP, rhodamine, 10 min; active = well fitted inhibition curve with a large enough effect, not every such curve was filed as active; inactive = no such curve, though single readings can be large or run the other way; note: nearly all actives have a fitted effect of over 30% in size
Target sequence (P63096 whole entry, looked up): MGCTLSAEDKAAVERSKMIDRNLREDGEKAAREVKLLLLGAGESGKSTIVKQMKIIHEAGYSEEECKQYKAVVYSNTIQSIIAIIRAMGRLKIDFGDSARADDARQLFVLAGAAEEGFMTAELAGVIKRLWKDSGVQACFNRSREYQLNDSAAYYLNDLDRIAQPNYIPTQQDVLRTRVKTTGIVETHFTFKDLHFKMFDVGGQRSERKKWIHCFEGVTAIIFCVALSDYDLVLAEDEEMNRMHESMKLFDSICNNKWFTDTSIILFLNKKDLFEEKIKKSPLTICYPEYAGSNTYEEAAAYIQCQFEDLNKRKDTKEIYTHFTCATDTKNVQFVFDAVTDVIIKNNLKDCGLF
ALDH1A1 block – qHTS Assay for Inhibitors of Aldehyde Dehydrogenase 1 (ALDH1A1); Purified ALDH1A1, NADH fluorescence, propionaldehyde substrate; Potency, µM (titrated, usually from 75.3 µM), usual class: inhibitors; 220,000 tested, 7.3% active; active = well fitted inhibition curve with a large enough effect, not every such curve was filed as active; inconclusive = small, poorly fitted or top-dose-only effect, or another doubt; inactive = no such curve, though single readings can be large or run the other way
Sfp inh – qHTS Assay for Inhibitors of Bacillus subtilis Sfp phosphopantetheinyl transferase (PPTase) | 310,000 tested, 3.5% active | AID 1490, 2009 | Biochemical Sfp PPTase activity, qHTS | 4'-phosphopantetheinyl transferase ffp (Bacillus subtilis), Q9F4F7 | Potency, µM, usual class: inhibitors;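 note: the enzyme is Sfp with the accession as filed and its product quenches rhodamine fluorescence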
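Fluorescence-quenching assay with 15 nM Sfp, 5 uM rhodamine-CoA and 12.5 uM BHQ-2-labelled ybbR peptide in pH 7.6 Hepes/MgCl2 buffer. Enzyme was pre-incubated with compound for 15 min at room temperature. Rate was taken from the 30-min fluorescence change (525/598 nm).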
KDM4E inh – qHTS Assay for Inhibitors of Human Jumonji Domain Containing 2E (JMJD2E). Lysine-specific demethylase 4E (Homo sapiens), B2RXH2. JMJD2E catalytic domain, FDH-coupled NADH fluorescence (FDH is formaldehyde dehydrogenase). Potency, µM (doses to about 57.1 µM), most hits filed as inhibitors. 230,000 tested, 1.6% active; active = well fitted inhibition curve with a large enough effect, not every such curve was filed as active; inconclusive = small, poorly fitted or top-dose-only effect, or another doubt; inactive = no such curve, though single readings can be large or run the other way; note: nearly all actives have a fitted effect of over 50% in size
Target sequence (B2RXH2 1-337 limits assumed): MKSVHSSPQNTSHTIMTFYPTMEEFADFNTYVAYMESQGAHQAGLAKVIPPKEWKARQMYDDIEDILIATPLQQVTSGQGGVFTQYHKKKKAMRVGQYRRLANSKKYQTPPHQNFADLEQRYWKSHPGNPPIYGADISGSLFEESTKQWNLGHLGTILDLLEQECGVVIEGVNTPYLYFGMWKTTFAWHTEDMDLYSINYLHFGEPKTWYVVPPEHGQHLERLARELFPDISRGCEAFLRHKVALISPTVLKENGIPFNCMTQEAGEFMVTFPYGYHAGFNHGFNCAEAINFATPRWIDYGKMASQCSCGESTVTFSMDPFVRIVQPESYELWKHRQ
FBPA coupling cs – qHTS Assay for Inhibitors of Fructose-1,6-bisphosphate Aldolase from Giardia Lamblia: Coupling assay counterscreen; 290,000 tested, 0.67% active; coupling enzyme system counterscreen, AmpLite Red fluorescence; activity change, negative = inhibition, % at 58.2 µM, hits read low; in the data active = activity change below about -30%
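First, compound is pin-transferred into glyceraldehyde-3-phosphate coupling-enzyme reagent at 57.5 uM final and held 10 min at RT. Next, substrate, coupling system and AmpLite Red are added. After 20 min RT, fluorescence (525/598 nm) is read.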
Numbers stand for hits; 0 = inactive; ? = inconclusive; - = no result shown; [ ] = dose if it differs, or a comment. Compounds with a hit are over-represented: about 8.5% of the library has one in this group of screens. Unless noted, calls come from the whole dose curve; as a rule, active = well fitted curve in the direction sought with a large enough effect; inconclusive = small, poorly fitted or top-dose-only effect, or another doubt; inactive = no such curve, though single readings can be large; an effect the other way counts as inactive or inconclusive.

SMILES	NPSR antagonist	GoLoco inh red	ALDH1A1 block	Sfp inh	KDM4E inh	FBPA coupling cs
COCCn1nnnc1C(c1cc2cc(C)cc(C)c2[nH]c1=O)N1CCN(c2ccccc2F)CC1 (configuration not stated)	0	0	?	12.6µM	?	0
Cc1ccc(C(=O)Cn2nnc(-c3ccccc3-n3cnnn3)n2)cc1	0	0	?	0	0	0
O=C(CCCCCN1C(=O)c2ccccc2C1=O)NCCc1nc2ccccc2[nH]1	0	0	11µM	0	0	0
O=C1NC(=O)/C(=C\c2ccc(N3CCOCC3)o2)N1	0	0	?	18µM	0	0
CC(C)C(=O)N1CCc2cc(-c3csc(N)n3)ccc21	0	0	14µM	40µM	0	0
COC(=O)CNC(=O)CSc1nnc(C)c(=O)[nH]1	0	0	0	0	0	0
COc1ccc(C(C)=O)cc1COC(=O)CCCN1C(=O)c2ccccc2C1=O	0	0	3.5µM	0	0	0
Cc1ccc(CNC(=O)CCSCCC(=O)NCc2ccc(C)cc2)cc1	0	0	0	0	0	0
C=CCOC(=O)C1(C(NC(=O)OC)c2ccccc2)C(=O)Cc2ccccc21 (configuration not stated)	-	0	4.5µM	0	0	0
Cc1ccccc1C(=O)NC1CCN(CC(=O)N2CCCCC2C)CC1 (configuration not stated)	-	-	-	0	-	0
COc1ccccc1NC(=O)CSc1nnc(-c2ccoc2C)n1C	-	-	-	0	-	0
COc1ccc(C)cc1NC(=O)C(OC(=O)C1CC1)c1ccccc1 (configuration not stated)	0	0	4µM	0	0	0
C[N+]1(CC2COC3(CCCCC3)O2)CCCCC1 (configuration not stated)	0	8.9µM	-	0	0	0
CCc1cc2c(=O)c(-c3ccc4c(c3)OCCO4)coc2c(CN2CCCCC2C)c1O (configuration not stated)	10µM	0	?	?	?	0
CCCCc1ccc(NC(=S)Nc2ccc(Cl)c(S(=O)(=O)N(C)C)c2)cc1	0	0	?	?	0	0
COc1ccccc1C(=O)NC(=S)Nc1cc(C(=O)O)ccc1C	0	0	14µM	0	0	0
CN(C)/N=C/C=C1\CCC/C(=C\c2ccc(F)c(F)c2)C1=O	0	0	?	8.91µM	0	0
CC(C)(C)c1ccc(OCc2ccc(C(=O)Nc3cccnc3)o2)cc1	-	-	-	0	-	0
CCn1cc(CNC(=S)Nc2cccc(Cl)c2C)cn1	0	0	?	0	0	0
Cc1cccc(NC(=S)NNC(=O)c2nn(C)cc2Cl)c1	0	0	?	0	31.6µM	0
CCc1nnc(NC(=O)CCC(=O)NC2CCCC2)s1	-	-	-	0	-	-
COc1ccc(/C=N/NC(=O)C2C(C=C(Cl)Cl)C2(C)C)c(OC)c1 (configuration not stated)	0	0	0	0	0	0
CO/N=C(\C(=O)N[C@@H]1C(=O)N2C(C(=O)O)=C(COC(N)=O)CS[C@@H]12)c1ccco1	-	0	0	0	0	0
C=C(C)COc1ccc(C2NC(=O)c3ccccc3O2)cc1OCC (configuration not stated)	-	-	-	0	-	0
O=C(Nc1ccccc1N1CCOCC1)c1cc(-c2ccco2)nc2ccccc12	?	0	0	0	?	0
SMILES	NPSR antagonist	GoLoco inh red	ALDH1A1 block	Sfp inh	KDM4E inh	FBPA coupling cs
CCOc1cc(C2NC(=O)NC(C)=C2C(=O)OCC2CCCCC2)ccc1O (configuration not stated)	-	-	-	0	-	0
COC(=O)c1c(-c2cccc(C)c2)csc1N	0	0	0	0	0	0
O=C1/C(=C\c2ccco2)SC(=S)N1C1CCS(=O)(=O)C1 (configuration not stated)	0	0	22.4µM	31.6µM	28.2µM	0
N#CC(=NCCO)C1=C(O)c2ccccc2C1=O	-	0[14.2 µM]	0[13.5 µM]	-	-	-
CSC(=[SH+])N=N/C(=C1/C=CC=CN1)c1ccccn1.[Cu][Br]	-	0[14.2 µM]	0.63µM	-	-	-
COCCCn1c(=S)[nH]c2c(sc3ccccc32)c1=O	0	0	?	79.4µM	?	0
CC(C)(C)N=C1C([N+](=O)[O-])=CC=C2C1=NC1(CCCCC1)N2O	0	0	0	?	0	-46
Cc1ccc(S(=O)(=O)CCC(=O)NC2CCCC2)cc1	-	-	-	0	-	-
OCCCN1CCN(CCOc2ccccc2-c2ccccc2)CC1	0	0	0	0	0	0
Cc1nc(Nc2nc3ccccc3o2)nc(C)c1C	0	0	0	0	0	0
Cc1cc(O)c(C(C)C)cc1N=C1CSC(=O)N1	0	0	13µM	56µM	0	0
CC(=O)Nc1cccc(OCC(=O)NC(C)c2ccc3ccccc3c2)c1 (configuration not stated)	-	-	-	0	-	0
COc1ccc(C(NC(=O)c2cccc(F)c2)c2ccccc2)cc1 (configuration not stated)	0	-	?	0	0	0
O=C1COc2ccc(C(=O)CSc3nnnn3-c3ccccc3)cc2N1	0	0	5µM	0	0	0
O=C(O)CC1S/C(=N/N=C/c2ccc(Br)cc2)N(c2ccccc2)C1=O (configuration not stated)	0	0	14µM	0	0	0
C=CCOC(=O)C1=C(C)NC(SCC(N)=O)=C(C#N)C1c1ccc(C)cc1 (configuration not stated)	0	0	0	0	0	0
OC1OC[C@@H](O)[C@H](O)[C@H]1O (some centres not stated)	-	-	-	0	-	0
CC1Cc2ccccc2N1CC(=O)Nc1ccc(Cl)c(S(=O)(=O)N(C)C)c1 (configuration not stated)	0	0	?	0	0	0
O=C(O)CCCC(=O)Nc1ccc(Cl)cc1	0	0	28µM	0	0	0
COC(=O)COc1ccc(NS(=O)(=O)c2cccc([N+](=O)[O-])c2)cc1	0	0	?	0	0	0
CCOC(=O)c1c(N)sc2c1CCCC2	0	0	20µM	?	?	0
Cc1ccc(S(=O)(=O)N(CC(=O)NCCSCc2ccco2)c2ccc(F)cc2)cc1	?	0	28µM	56µM	0	0
CCCC(=O)Nc1cc(-c2nn(C)c(=O)c3ccccc23)ccc1N1CCOCC1	0	0	28µM	0	0	0
Cc1nc2sccc2c(=O)n1-c1cccc(Cl)c1	0	0	0	0	0	0
CCc1c(C(=O)Nc2ccccc2)c(C)[nH]c(=S)c1C#N	0	0	3.55µM	56.2µM	?	0
